Only some compounds are listed: those with a hit (about 2.8% of all), similar ones and a draw of the others.
SMARCA2 act – SMARCA2 (BRM) function activators, primary screen, cell-based, luminescence, high throughput; AID 652017, 2013; 370,000 compounds, 1% hits; MG213 cells, MMTV-luciferase reporter, dexamethasone, overnight; activation, % at 9.1 µM; in the data active = activation above about 7.8%
bovine MsrA act – bovine MsrA enzyme activators, primary screen, biochemical, absorbance, HTS. Methionine sulfoxide reductase A (Bos taurus). purified bovine MsrA, absorbance read-out. activation, % at 10.6 µM. 360,000 compounds, 0.3% hits; in the data active = activation above about 7.5%
MsrA inhibitor – bovine MsrA enzyme inhibitors, primary screen, biochemical, absorbance, HTS. purified bovine MsrA, absorbance read-out. 360,000 compounds, 0.75% hits. AID 651718, 2012. Methionine sulfoxide reductase A (Bos taurus). inhibition, % at 15.5 µM; in the data active = inhibition above about 4.5%
proKLK7 act – proKLK7 zymogen activators, primary screen, biochemical, fluorescence intensity. AID 652039, 2013. purified proKLK7, EDANS-DABCYL substrate fluorescence; 100% is mature enzyme control, 0% vehicle. activation, % at 7 µM. 370,000 compounds, 0.9% hits;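 active = activation above the mean of all tested compounds plus 3 SD, computed per campaign excluding outliers beyond control limits, cut at about 13% in these data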
Target sequence (P49862 whole entry, looked up): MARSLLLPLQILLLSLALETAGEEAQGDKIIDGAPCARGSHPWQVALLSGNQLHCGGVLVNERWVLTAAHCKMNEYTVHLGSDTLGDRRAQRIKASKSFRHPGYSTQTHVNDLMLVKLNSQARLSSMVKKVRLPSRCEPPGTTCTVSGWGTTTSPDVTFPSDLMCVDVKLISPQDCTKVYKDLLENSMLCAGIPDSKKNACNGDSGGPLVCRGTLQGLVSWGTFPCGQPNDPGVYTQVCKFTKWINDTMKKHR
proKLK7 act conf – proKLK7 zymogen activators, confirmation, biochemical, fluorescence intensity, triplicate; 3,200 compounds, 68% hits; activation, % at 7 µM; purified proKLK7, EDANS-DABCYL substrate fluorescence; scaled: vehicle 0, mature enzyme 100; shares compounds with proKLK7 act; AID 686949, 2013;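 active = activation, as change over the incubation, above the mean of all tested compounds plus 3 SD, cut at about 13% in these data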
EDANS interfere – EDANS-DABCYL substrate optical interference, artefact control for kallikrein-7 zymogen activator project, biochemical, fluorescence intensity, high throughput. 3,200 compounds, 80% hits. no enzyme, 4 h; solvent 0%, active enzyme control 100%. activation, % at 7 µM. shares compounds with proKLK7 act. AID 686952, 2013;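 active = activation above the all-compound mean plus 3 SD, ignoring values outside control-based bounds, cut at about 4.8% in these data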;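 note: value is the 4 h activation minus the activation read at time zero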
A number is an active result; i = inactive; nt = not tested or not shown.

SMILES	SMARCA2 act	bovine MsrA act	MsrA inhibitor	proKLK7 act	proKLK7 act conf	EDANS interfere
Cc1ccc(-c2cc(C(=O)NCCN3CCOCC3)c3ccccc3n2)o1	i	i	i	49	49	66
C[C@H]1CN(C(=O)OC(C)(C)C)CCN1c1ccc(N2CC[C@@H](O)C2)c(C#N)c1	i	nt	i	i	nt	nt
CCc1cc(=O)oc2c3c(cc(OCC(=O)NCCCCCC(=O)O)c12)OC(C)(C)CC3	i	i	i	30	57	64
O=C(CSc1nnc(-c2ccc(O)cc2)n1Cc1ccco1)c1cccs1	i	i	i	i	nt	nt
Cc1cc(NCCO)c2cc(O)ccc2n1	i	i	i	80.6	63.7	68.6
N#Cc1c(N)n(-c2ccc(C(=O)O)cc2)c2nc3ccccc3nc12	i	i	i	68.6	78.7	78.7
O=C(/C=C/c1ccco1)Nc1ccccc1C(=O)O	i	i	i	i	nt	nt
Cc1cccc(-c2nc(C#N)c(N3CCC(C)CC3)o2)c1	i	i	i	i	nt	nt
CCOC(=O)CNc1c(-c2ccc(Cl)cc2)nc2cnccn12	i	i	i	65	77	80
COc1cccc(/C=N/NC(=O)c2ccc3nc[nH]c3c2)c1O	i	i	i	i	nt	nt
COc1ccc(S(=O)(=O)NCCc2cn3nc(C)c(C)nc3n2)cc1F	i	i	i	20.1	72.6	81.2
COc1cc2c(cc1OC)/C(=C/C#N)NC(C)(C)C2	i	i	i	19	i	14
CCC(C)NC(=O)c1cc(-c2cccs2)nc2ccccc12 (stereo not given)	i	i	i	25.6	i	i
COc1ccc(OC)c(/C=N/NC(=O)C(O)c2ccccc2)c1 (stereo not given)	i	i	i	41	34	36
Cc1cc(C)c2c(N)c(C(=O)Nc3ncc(C)s3)sc2n1	i	i	i	33.0	i	i
COc1cc(OC)c2cc(C(=O)N/N=C/c3cccc(OC)c3O)[nH]c2c1	i	i	i	i	nt	nt
O=C1/C(=C/c2ccco2)CCC1C1CCCC1 (stereo not given)	i	i	i	i	nt	nt
COP(=O)(OC)c1nc(-c2cccc3ccccc23)oc1N1CCOCC1	i	i	i	77	63	64
Cc1ccc(Cn2cc(COC(=O)NCCc3c[nH]c4ccccc34)nn2)cc1	i	nt	nt	i	nt	nt
CCOC(=O)C1(C)CCN1C(=O)c1cc(F)cc(F)c1 (stereo not given)	i	i	i	i	nt	nt
Cc1cccc(C)c1OCC(=O)N[C@@H](Cc1ccccc1)[C@@H](O)C[C@H](Cc1ccccc1)NC(=O)[C@H](C(C)C)N1CCCNC1=O	i	nt	nt	i	nt	nt
COCCNc1oc(-c2ccc(C)cc2)nc1C#N	i	i	i	i	nt	nt
Cc1ccc(/C=C2\CCOC2=O)cc1	i	i	i	i	nt	nt
Cc1cccc(-n2c(N)c(C(=O)NCCN3CCOCC3)c3nc4ccccc4nc32)c1	i	nt	i	i	nt	nt
COc1ccc2nc(N3CCC(O)CC3)c(C#N)cc2c1	i	i	i	16	61	72
SMILES	SMARCA2 act	bovine MsrA act	MsrA inhibitor	proKLK7 act	proKLK7 act conf	EDANS interfere
CC(C)Cn1c(N)c(C(=O)NCCN2CCOCC2)c2nc3ccccc3nc21	i	i	i	57	i	i
COc1cc2c(cc1OC)C(C)N(C(=O)Cc1ccc(C(F)(F)F)cc1)CC2 (stereo not given)	i	i	i	i	nt	nt
COc1ccc(-c2cc(=O)c3ccc(O)cc3o2)cc1OC	i	i	i	120.6	41.7	45.9
CN=c1sc(C(=O)Nc2ccccc2)c(C)n1C	i	i	i	i	nt	nt
C[C@@H]1CN([C@@H](C)CO)C(=O)CCCn2cc(nn2)CO[C@H]1CN(C)C(=O)Nc1cccc(F)c1	i	nt	i	i	nt	nt
Cn1c(NC(=O)/C=C/c2c(F)cccc2Cl)cc(=O)n(C)c1=O	i	i	i	i	nt	nt
COc1cc2cc(Oc3ccc4ccc(=O)oc4c3)c(=O)oc2cc1O	i	i	i	37	36	40
CCOC(=O)Nc1ccc2c(COC(=O)CNS(=O)(=O)c3ccc(NC(C)=O)cc3)cc(=O)oc2c1	i	i	i	98	127	106
Nc1c2c(nc3ccccc13)N(c1ccccc1)CC2	i	i	i	69.7	19.6	21.0
Nc1cccc2[nH]c(=O)c3ccccc3c12	i	i	i	20	21	21
COCCOC(=O)c1c(N)n(CCCN2CCOCC2)c2nc3ccccc3nc12	i	i	i	46	75	79
COc1ccc(-c2cc(C(=O)NCCN3CCOCC3)c3ccccc3n2)cc1	i	i	i	15	i	i
CCOC(=O)c1ccc(N2C(=O)C3CC=CCC3C2=O)cc1 (stereo not given)	i	i	i	i	nt	nt
CC1CCN(CCCNC(=O)c2cc3c(s2)-c2ccccc2OC3)CC1	i	i	i	75.0	74.4	74.4
CC(C)[C@H](N)C(=O)N[C@@H](Cc1ccccc1)C(=O)N1CCC2CCN(S(=O)(=O)c3ccccc3)CC21 (stereo not given in full)	i	nt	nt	i	nt	nt
CC(=O)N1CCc2[nH]c3ccc(C)cc3c2C1	i	i	i	i	nt	nt
CC1CCCCN1C(=O)c1ccc(CNC(=O)c2cccc(Br)c2)cc1 (stereo not given)	i	nt	nt	i	nt	nt
COc1ccccc1C(=O)N1CCN(Cc2ccc3c(c2)OCO3)CC1	i	i	i	i	nt	nt
CC(=O)Oc1ccc2cc(-c3ccccc3)c(=O)oc2c1	i	i	i	216	565	570
CCN(CC)Cc1c(O)c(Cl)cc2c(C)cc(=O)oc12	i	i	i	53.1	72.9	66.3
COc1ccccc1C(=O)N/C(=C\c1cn(S(=O)(=O)N(C)C)c2ccccc12)C(=O)NCCN1CCOCC1	nt	i	nt	nt	nt	nt
COc1ccc2[nH]c(C)c(C(=O)CN3CCc4cc(OC)c(OC)cc4C3)c2c1	i	i	i	17.1	i	8.4
O=c1oc2cc(OCc3ccc(C(F)(F)F)cc3)ccc2cc1-c1ccccn1	i	i	i	i	nt	nt
COC(=O)c1ccc(NS(=O)(=O)c2cccc3cccnc23)cc1	i	i	i	i	nt	nt
COc1ccc(C2CC3CN(C4CCCCC4)C(=O)C3N2C)cc1 (stereo not given)	i	nt	nt	i	nt	nt
Cc1ccc(NC(=O)c2ccc([N+](=O)[O-])o2)c(C)c1	i	i	i	i	nt	nt
CCOC(=O)N(C)[C@H]1C[C@H]2c3[nH]c4c(-c5ccccc5)cccc4c3CCN2C(=O)[C@H]1[C@H](C)O	i	nt	i	i	nt	nt
CC[C@]12c3[nH]c4cc(-c5ccco5)ccc4c3CCN1C(=O)[C@@H](CC(=O)NCCC1=CCCCC1)C[C@@H]2C(=O)N1CCN(C(=O)C2CC2)CC1	i	i	i	30	14	17
CC(=O)c1ccc(-c2cc(C(C)=O)c3n(c2=O)CCC3)cc1	i	nt	nt	44	61	74

Assay outcomes: PubChem BioAssay, The Scripps Research Institute Molecular Screening Center
